High-throughput results (PubChem)
The full list was thinned out, with hits kept by preference.
DUSP3 inh – VHR1 (DUSP3) phosphatase inhibition; P51452; recombinant VHR phosphatase, colorimetric substrate read-out; AID 1992; 0.7% of 50,000 active; inhibition, % at 20 µM; in the data active = inhibition above about 60%
Target sequence (P51452 whole entry, looked up): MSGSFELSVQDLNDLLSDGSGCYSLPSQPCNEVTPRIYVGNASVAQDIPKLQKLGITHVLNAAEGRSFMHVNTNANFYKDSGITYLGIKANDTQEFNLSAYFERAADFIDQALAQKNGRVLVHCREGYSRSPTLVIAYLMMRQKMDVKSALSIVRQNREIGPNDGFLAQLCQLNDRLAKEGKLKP
An asterisk follows results filed as active; + = active, no number.

SMILES | DUSP3 inh
O=C(Nc1cccc2ccccc12)C1(c2ccccc2)CC1(Cl)Cl (stereo not drawn) | 118*
COc1ccc(-c2ccc(/C=C3\C(=O)NC(=O)N(c4ccc(Cl)cc4)C3=O)o2)c([N+](=O)[O-])c1 | 2
CCN(CC)S(=O)(=O)c1ccc(NC(=S)Nc2ccccc2)cc1 | -7
C=CCN1C(=O)/C(=C\c2cccn2-c2ccc([N+](=O)[O-])cc2)C(=O)NC1=S | 80*
N#Cc1c(-c2ccccc2)cc(-c2ccccc2Cl)c(C#N)c1N | 7
COc1cc(/C=C2/C(=O)NC(=O)N(c3ccc(C(C)C)cc3)C2=O)cc(OC)c1O | 27
Cc1ccc(/C=C2\SC(=S)N(CCC(=O)Nc3cccc(O)c3)C2=O)cc1 | -30
CCOc1ccc(S(=O)(=O)N(CC(=O)NC2CCCCC2)c2ccc(C)cc2)cc1 | 90*
COc1ccc(N2Cc3ccc(C(=O)NN)cc3C2)cc1 | 94*
COc1ccccc1N1C(=O)NC(=O)/C(=C/c2c(OC)ccc3ccccc23)C1=O | -4
Cc1cc2c(cc1C)CN(c1cccc(C(=O)NN)c1)C2 | 49
Cc1ccc(C)n1-c1ccc(Cl)cc1C(=O)O | 85*
O=C(NC(=S)Nc1ccc2oc(-c3ccccc3Br)nc2c1)c1ccco1 | -6
Cc1ccc(-c2n[nH]c3nc(C)cc(=O)n23)cc1 | -3
O=C(O)CSCC(NC(=S)Nc1ccccc1)C(=O)O (stereo not drawn) | -4
O=C1/C(=C/c2ccc(Cl)cc2)SC(=S)N1CCc1ccccc1 | -11
COc1ccc(-c2ccc(/C=C3/C(=O)NC(=O)N(c4ccccc4)C3=O)o2)c([N+](=O)[O-])c1 | 81*
CCOC(=O)C1=C(C)NC(C)=C(C(=O)OC)C1c1ccc(Cl)cc1 (stereo not drawn) | -15
COc1ccc(-c2cc(C(=O)NCCc3ccccc3)c3ccccc3n2)cc1OC | -12
c1ccc2c(CNC34CC5CC(CC(C5)C3)C4)c[nH]c2c1 | +
CCOC(=O)N1CCN(C(=O)CN(c2ccc(C)cc2)S(=O)(=O)c2ccc(F)cc2)CC1 | 9
Cc1ccc(-c2ccc(C=C3C(=O)NC(=S)NC3=O)o2)c(Br)c1 | 22
CCC1CCc2c(sc(N)c2C#N)C1 (stereo not drawn) | -16
CN1C(=O)NC(=O)/C(=C\c2cccc(O)c2)C1=O | -14
COC(=O)C1(S(=O)(=O)c2ccc(Br)cc2)CCCC1 | -34
SMILES | DUSP3 inh
Cc1ccc(N2C(=O)C=CC2=O)c(Br)c1 | 55
O=C1CC(=O)N(c2ccc(Cl)c(Cl)c2)C(=S)N1 | 73*
O=C(Nc1nc2ccc3ccccc3c2s1)c1ccc(C(=O)c2ccccc2)cc1 | 22
C=CCN1C(=O)/C(=C\c2ccc(C)o2)C(=O)NC1=S | 43
O=C(Nc1ccccc1)Nc1nccs1 | 5
O=C(O)C(Cc1ccccc1)NC(=S)Nc1ccccc1 (stereo not drawn) | 99*
CCCC1CCc2c(sc(NC(=O)C3CC3c3ccccc3)c2C(N)=O)C1 (stereo not drawn) | 13
Cc1cc(/C=C2/SC(=S)NC2=O)c(C)n1-c1cccc(Cl)c1 | 95*
Cn1c(-c2nc3ccccc3n2C)nc2ccccc21 | -7
Cc1ccc(/C=C(\C#N)c2nc(-c3ccc(C)c(C)c3)cs2)o1 | 60
O=C(N=Nc1c(Cl)cc(Cl)cc1Cl)c1ccc(-n2c(O)c3ccccc3c2O)cc1 | -31
CCCOC(=O)c1ccc(NC(=O)/C=C\C(=O)O)cc1 | 6
O=C(c1ccccc1F)N1CCN(Cc2ccco2)CC1 | -23
Cc1cc(OCC(=O)Nc2ccccc2)ccc1Cl | 4
CCOC(=O)c1c(C)nn(Cc2ccccc2)c1N | 6
CCOc1ccccc1-n1c(O)c(C=C2C=CC=N2)c(=O)[nH]c1=O | 8
CCOc1ccc(-c2nc3sc4c(c3c(=O)[nH]2)CCCC4)cc1OCC | -1
CCCC(=O)Oc1cc2c(C(=O)OCC)c(C)n(C)c2c2ccccc12 | -11
O=C1S/C(=C\c2ccc(Br)c([N+](=O)[O-])c2)C(=O)N1c1ccccc1 | 0
Cc1ccc(NC(=O)C(=O)/C=C(/O)c2ccc(Br)cc2)cc1 | -8
O=C1C=C(NCc2ccc(F)cc2)CC(c2ccccc2)C1 (stereo not drawn) | -1
Cc1ccc(NCC(=O)N/N=C\c2cc(Cl)cc(Br)c2O)cc1 | 5
CCOc1cc(C2Nc3cc(C)c(C)cc3NC3=C2C(=O)CC(C)(C)C3)cc([N+](=O)[O-])c1O (stereo not drawn) | 118*
CCOc1cc(/C=C2/N=C(c3ccc(NC(C)=O)cc3)OC2=O)ccc1OCc1ccccc1 | 86*
CC(=O)N1CCN(c2cc(N3CCCCC3)c(F)cc2[N+](=O)[O-])CC1 | 10
O=C(O)C1Nc2ccc([N+](=O)[O-])cc2C2C=CCC12 (stereo not drawn) | 96*
Cc1ccccc1NC(=O)C1CC(=O)N(c2ccc(Cl)cc2)C1 (stereo not drawn) | -18
COC(=O)CCC(C(=O)NC(=O)NC(c1ccccc1)c1ccccc1)N1C(=O)c2ccccc2C1=O (stereo not drawn) | -7
COc1ccccc1CNC(=O)CC(c1ccccc1)c1ccccc1 | -25
CC(C)(C)C#C/C=N/n1nnc(-c2ccccc2)n1 | -33
